MPTP inh: permeability transition pore inhibition | isolated mouse mitochondria, Ca2+ swelling absorbance, 30 min | inhibition, % at 10 µM | 1.4% of 360,000 active;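 active = inhibition of 50% or more, scaled per plate between neutral and stimulator controls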;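 also: 0% = DMSO wells given calcium and 100% = 1 mM EGTA wells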
Beta cell apopt: beta cell apoptosis inhibition | INS-1E cytokine-induced death, ATP luminescence, 48 h; percent of positive-control rescue, neutral wells zero | protection from apoptosis, % (test concentration not listed) | 0.8% of 300,000 active | AID 435005;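 active = Every replicate reaches about 75%, or at least half do and their mean reaches it too, limit read from the data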;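 also: 0% = cytokine-treated negative control wells and 100% = positive control rescue; higher means more ATP so stronger rescue from cytokine killing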
Gli-Sufu block: Gli-Sufu pathway antagonism. Sufu-KO-LIGHT fibroblasts, Gli luciferase reporter luminescence. inhibition, % at 5 µM. 0.74% of 340,000 active. AID 588413;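 active = inhibition above about 55%, limit read from the data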;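 also: 0% = DMSO-treated cells and 100% = wells with medium but no cells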
CSC inhib: blocks cancer stem cells | AID 2717 | inhibition, % at 7.5 µM | cancer stem cell-like cells viability, luminescence | 1.1% of 300,000 active; in the data active = inhibition above about 75%; tested in HMLE shEcad cells
Mdm2 MdmX PPI: human Mdm2/MdmX binding inhibition; inhibition, % at 8 µM; SaOS-2 split-luciferase Mdm2/MdmX complementation, luminescence; O15151+Q00987; 3% of 330,000 active; AID 485346;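 active = inhibition of at least 50% at 8 µM in the primary screen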
GRIN3A LBD mod: modulates the human NR3A ligand-binding domain. NR3A LBD differential scanning fluorimetry, Tm shift; 0% = protein alone, 100% = glycine-bound protein. Tm shift relative to glycine control, % at 25 µM. 2.5% of 340,000 active;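 active = melting temperature shift of at least 10% of the positive control shift, at one fixed dose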
Rh123 counter: Rhodamine 123 counter-screen of mitochondrial pore hits. AID 624504. isolated mitochondria, membrane potential, Rhodamine 123 fluorescence. inhibition, % at 10 µM. shares compounds with MPTP inh. 78% of 5,000 active; in the data active = inhibition above about 22%;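 also: 0% = DMSO vehicle and 100% = positive control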
MPTP swell DR: MPTP inhibition, dose response swelling confirmation | shares compounds with MPTP inh | isolated mitochondria swelling, absorbance | IC50, µM | 58% of 780 active | AID 651561; in the data active = IC50 below about 20 µM
MPTP cs DR: active in counter-screen for permeability transition pore inhibitors | AID 651564 | shares compounds with MPTP inh | isolated mitochondria counterscreen, fluorescence read-out | 49% of 780 active | IC50, µM; in the data active = IC50 below about 80 µM
* = called active by the depositor; i = inactive; . = no result given. A selection: hits, their analogues and other compounds. The true share with any hit is near 6.6%.

SMILES	MPTP inh	Beta cell apopt	Gli-Sufu block	CSC inhib	Mdm2 MdmX PPI	GRIN3A LBD mod	Rh123 counter	others
O=C(Nc1ccccc1)Nc1nc(-c2ccccc2)cs1	84.8*	8.6	-28.2	-11.9	-7.4	22.9*	80.0*
CCN1C(=O)c2cccc3c(NC(=O)c4ccccc4)ccc1c23	-17.8	-3.8	10.4	-6.6	36.0	-1.1	.
COc1ccc(CN2CCNC(=O)C2CC(=O)NCC(C)(C)N2CCOCC2)cc1C (stereo not drawn)	-0.8	.	37.3	1.8	-12.6	-1.2	.
Cc1ccc2c(c1)nnn2C1CCN(S(=O)(=O)c2cccc(S(=O)(=O)N(C)C)c2)CC1	87.5*	30.2	16.1	0.2	17.5	-1.3	87.5*
Cc1ccc(-c2ccc(/C=N/NC(=O)c3ccccc3O)o2)cc1	.	0.6	.	9.9	16.4	.	.
CC(=O)N(C1=C(N2CCOCC2)C(=O)c2ccccc2C1=O)c1ccc(C(=O)O)cc1	3.7	-8.7	40.6	-5.0	24.8	-1.7	.
O=C(/C=C/C(Cl)(Cl)Cl)Nc1ccc(Cl)cc1	96.0*	.	18.3	.	.	-9.8	101.7*
COc1ccc(NS(=O)(=O)c2ccc(N3CCCCC3)c(NC(=O)C(C)NC(N)=O)c2)cc1 (stereo not drawn)	-0.3	-1.5	9.4	-6.4	-27.6	4.4	.
COc1ccccc1OCC(=O)Nc1ccc(NC(=O)COc2ccccc2OC)cc1	0.7	6.8	-6.8	-0.6	13.8	0.7	.
CC(C)(C)c1cccc(Cn2nnc3ccccc32)c1O	82.2*	16.2	0.5	-3.6	-2.8	-11.2	96.7*
CCCCC(CC)C(=O)Nc1ncc([N+](=O)[O-])s1 (stereo not drawn)	97.7*	22.3	18.2	24.2	37.6	-12.7	100.0*
O=S(=O)(c1ccc(SCCOc2ccccc2)nc1)N1CCCC1	-0.8	1.4	6.5	-1.4	11.1	1.9	.
Nc1nonc1-n1nnc(C(=O)N/N=C/c2ccco2)c1CSc1ccc(Cl)cc1	0.9	.	.	.	.	.	.
CC(C)(O)CC[C@@H](O)[C@](C)(O)[C@H]1CC[C@@]2(O)C3=CC(=O)[C@@H]4C[C@@H](O)[C@@H](O)C[C@]4(C)[C@H]3CC[C@]12C	1.5	-4.7	-4.4	-6.1	-11.9	4.4	.
CC(=O)O[C@H]1C[C@@]2(O)[C@@H](OC(=O)c3ccccc3)C3[C@@](C)([C@@H](O)C[C@H]4OC[C@@]34OC(C)=O)[C@@H](O)[C@H](OC(C)=O)C(=C1C)C2(C)C (stereo partly drawn)	0.2	.	-3.8	-5.0	13.9	-1.1	.
Cc1csc(=O)n1CC(=O)OCC(=O)c1c(N)n(CC(C)C)c(=O)n(C)c1=O	-1.0	-2.0	15.8	-5.4	35.5	1.7	.
Cc1ccccc1OCCC(=O)Nc1ccc(F)c(Cl)c1	84.9*	0.0	2.9	11.4	25.7	-2.0	85.0*
Cc1ccc(C(=O)N/N=C/c2ccc([N+](=O)[O-])s2)cc1	-28.5	-55.7	-28.8	-1.2	22.2	-0.4	.
CCOC(=O)CNCCC(=O)c1ccc(Br)cc1	55.2*	-8.0	3.9	7.0	-26.0	22.2*	-4.0	MPTP swell DR=i;MPTP cs DR=>80
CCC(Sc1nc(C)cc(=O)[nH]1)C(=O)Nc1sc2c(c1C#N)CCCC2 (stereo not drawn)	58.5*	-24.8	8.6	3.9	-24.2	-6.0	68.6*
Oc1cccc(C(O)CNCc2ccc(-c3ccccc3)cc2)c1 (stereo not drawn)	91.6*	0.2	18.4	45.4	35.4	-1.5	-14.1	MPTP swell DR=4.15*;MPTP cs DR=51.1*
O=C(Nc1cc(Cl)cc(Cl)c1)c1cccc(OC(F)F)c1	95.6*	12.5	39.7	45.4	15.5	25.5*	95.7*
O=C1CC(c2ccc3c(c2)OCCO3)Oc2ccccc21 (stereo not drawn)	-1.3	-6.1	-48.6	-4.0	-77.9	-0.8	.
COc1ccc(Cl)cc1NC(=O)c1cccc([N+](=O)[O-])c1O	85.3*	.	18.1	.	.	2.4	96.0*
Fc1cc(Br)ccc1NC(=S)NCCc1ccccc1	78.9*	-7.1	-29.9	-9.5	-18.2	30.5*	83.4*
SMILES	MPTP inh	Beta cell apopt	Gli-Sufu block	CSC inhib	Mdm2 MdmX PPI	GRIN3A LBD mod	Rh123 counter	others
COc1ccc(C2/C=C\CC(NS(=O)(=O)c3ccc(C)cc3)CC(=O)N2Cc2ccccc2F)cc1 (stereo not drawn)	-0.3	.	-6.4	.	27.3	-10.6	.
O=C(NCc1ccccc1)c1cc(-c2cccc(O)c2)on1	112.6*	5.5	1.7	-1.0	-42.8	-6.5	15.7	MPTP swell DR=4.28*;MPTP cs DR=18.6*
COC(=O)c1ccc(NC(=O)Nc2ccccc2F)cc1	54.4*	3.3	-115.2	13.9	-182.3	4.2	83.9*
NCCCn1c(C(=O)c2ccc(Cl)cc2)c2ccc(C(F)(F)F)cc2[n+]1[O-]	64.6*	30.6	27.0	-21.9	28.4	1.1	-18.4	MPTP swell DR=8.67*;MPTP cs DR=>80
CCN(CC)C(=O)CSc1nnc(SC(C)C(=O)NC2CC2)s1 (stereo not drawn)	-2.2	3.0	-1.4	17.0	-9.0	0.1	.
Cc1cccc(S(=O)(=O)Nc2nc3ccccc3nc2Nc2ccc3c(c2)OCO3)c1	96.6*	19.0	11.4	36.3	14.2	21.1*	64.7*
Cc1ccc(-c2cc(C(=O)Nc3ccc(S(=O)(=O)N4CC(C)OC(C)C4)cc3)[nH]n2)c(O)c1 (stereo not drawn)	51.3*	-0.4	12.9	-0.5	10.0	29.9*	69.4*
COc1ccc(NC(=O)C(c2ccc(Cl)cc2)C(C)C)cn1 (stereo not drawn)	3.5	-3.1	-6.8	10.2	-1.7	0.1	.
CCn1c2ccccc2c2cc(NC(=O)CN3CCCC3)ccc21	24.5	-0.4	2.1	-3.7	-8.0	-0.1	.
COc1ccc(-c2cc(=Nc3ccc(C)cc3)c3ccccc3o2)cc1	62.6*	16.2	-2.6	57.8	43.9	2.4	12.0	MPTP swell DR=>100;MPTP cs DR=13.5*
O=C(c1nc2ccc(Cl)cn2c1CN1CCC[C@H]1CO)N1CCc2ccccc2C1	1.1	.	.	.	.	.	.
Cc1cc(Cn2nnc3ccccc32)c(O)c(C(C)(C)C)c1	52.9*	2.6	12.9	-4.1	16.0	-24.0	94.0*
O=[N+]([O-])c1cc(C(F)(F)F)ccc1NCCCCNS(=O)(=O)c1ccc(Cl)cc1	86.5*	87.7*	18.2	.	23.1	8.9	90.3*
O=C(O)c1cccc(-c2csc(C(O)c3ccccc3)n2)c1 (stereo not drawn)	0.7	.	.	.	.	.	.
C[N+](C)(C)c1ccc(/C=N/Nc2nc(Cl)c(C#N)c(Cl)c2Cl)cc1	92.4*	-6.6	6.0	6.6	.	-0.5	95.2*
O=S1(=O)CC(N2CCCCC2)CN1Cc1ccc(F)cc1 (stereo not drawn)	-0.8	.	.	.	.	.	.
O=C(NC(=S)NC1CCS(=O)(=O)C1)c1ccccc1 (stereo not drawn)	1.3	3.1	-23.2	9.3	11.1	-4.5	.
O=C(Nc1ccc(Cl)c(Cl)c1)Nc1nc(-c2ccccc2)cs1	73.5*	25.4	6.4	14.4	41.8	159.9*	73.3*
CCCn1c(=S)[nH]c2cc(C(=O)N3CCc4ccccc43)ccc2c1=O	60.1*	18.0	8.9	-9.2	31.1	-3.2	47.8*

Screening data (PubChem)
